Laboratory results: PubChem BioAssay AID504465 (National Center for Advancing Translational Sciences (NCATS), 2011)
The whole screen tested about 2,100 compounds, of which about 210 (10%) were called active. Not shown: some 53% with an inconclusive outcome. Calls come from the whole dose curve; as a rule, active = well fitted inhibition curve with a large enough effect; inconclusive = small, poorly fitted or top-dose-only effect, or effect the other way; inactive = no such curve, though single readings can be large or run the other way. Some of the results follow.

test: IN Cell qHTS Assay for Inhibitors of the mTORC1 Signaling Pathway in MEF (Tsc2-/-, p53-/-) Cells: Sytravon; conditions: phospho-rpS6 immunofluorescence, 24 h; series mostly up to 38.3 µM; activity, negative = inhibition: at the top concentration; note: nearly all actives have a fitted effect of over 60% in size
Summary of the method: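 Immunofluorescence of rpS6 phosphorylation (Ser235/236) in mouse embryonic fibroblasts lacking Tsc2 and p53, after 24 h compound exposure; Hoechst-normalized signal imaged, each well scored as % active cells relative to rapamycin (7.5 nM) and DMSO controls.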
Potency is the fitted concentration of half-maximal effect.

Row | Compound | activity, negative = inhibition | Potency
1 | Cc1ccccc1OCC(O)Cn1c(=N)n(CCN2CCCCC2)c2ccccc21 (stereo not drawn) |  | 5.85 µM (active)
2 | COc1ccc(N2CCN(C(CNC(=O)C(=O)NCc3ccc(F)cc3)c3cccnc3)CC2)cc1 (stereo not drawn) | -3.11% (inactive) | 
3 | Cc1ccc(CN2C(=O)C(O)(c3c(C)[nH]c4ccccc34)c3ccccc32)cc1 (stereo not drawn) | -20.6% (inactive) | 
4 | CCn1c(CN2CCOCC2)nc2cc(NC(=O)c3ccccc3[N+](=O)[O-])ccc21 | 2.58% (inactive) | 
5 | CCC1=Nc2cc(C(=O)NCc3ccccc3Cl)ccc2Sc2ccc(C)cc21 | 0% (inactive) | 
6 | COc1ccc(CNc2oc(/C=C/c3cc(OC)c(OC)c(OC)c3)nc2C#N)cc1 | -17.5% (inactive) | 
7 | O=C(Nc1nnc(SCc2cc(=O)c3ccccc3[nH]2)s1)c1ccccc1 | -6.25% (inactive) | 
8 | COCCCNC(=O)c1sc2nc(C)c(C(=O)Nc3ccc(C)cc3C)c(-c3ccc(Cl)cc3)c2c1N | -18.8% (inactive) | 
9 | COc1ccc(-c2nc(CN3CCC(C(=O)NCCCN4CCN(c5ccccc5F)CC4)CC3)c(C)o2)cc1OC |  | 13.1 µM (active)
10 | CCOC(=O)c1cc(S(=O)(=O)NCc2ccc(C)cc2)[nH]n1 | -2.92% (inactive) | 
11 | CCOC(=O)c1cc(-c2ccccc2)n(CCC(=O)Nc2ccc(C(F)(F)F)cc2)c1C | 0% (inactive) | 
12 | CCN(C(=O)CN1C(=O)c2ccccc2Sc2ccc(C(=O)OC)cc21)c1cccc(C)c1 | -1.6% (inactive) | 
13 | O=C(NCC1CCN(Cc2ccccc2Cl)CC1)c1cc2ccc3cccnc3c2[nH]1 | -19.1% (inactive) | 
14 | CCCN1C(=O)CN(C2CCCCCC2)C(=O)C1c1ccc(OCC)c(OC)c1 (stereo not drawn) | 6.25% (inactive) | 
15 | CCc1ccc(Oc2nc3c(C)cccn3c(=O)c2/C=C(\C#N)c2nc3ccccc3[nH]2)cc1 | -94.3% (inactive) | 
16 | CCS(=O)(=O)c1ncc(Cl)c(C(=O)Nc2ccccc2)n1 |  | 2.61 µM (active)
17 | COc1ccc(OC2CCN(S(=O)(=O)c3ccc(OC)cc3)CC2)cc1 | -7.91% (inactive) | 
18 | COc1ccc(CNC(=O)CCCc2cn(C)c3ccccc23)c(OC)c1 | 6.25% (inactive) | 
19 | O=C1c2[nH]nc(-c3ccccc3O)c2C(c2ccc(Cl)cc2)N1Cc1ccco1 (stereo not drawn) | -21.5% (inactive) | 
20 | COc1ccc(-n2c(=O)c3ccc(C(=O)NCc4ccc(C)cc4)cc3n(CC(=O)Nc3ccc(F)cc3)c2=O)cc1 |  | 14.7 µM (active)
21 | CCCN1CCN(CCCNC(=O)c2ccc3c(c2)sc2nc(-c4ccc(OCC)cc4)cn23)CC1 |  | 1.85 µM (active)
22 | CCOC(=O)c1cccc(NC(=O)c2cc3sccc3n2Cc2ccc(Cl)cc2)c1 | -32.5% (inactive) | 
23 | CC1C(=O)Nc2ccc(S(=O)(=O)Nc3ccccc3Br)cc2NC1=O (stereo not drawn) | -11.9% (inactive) | 
24 | Cc1nnc(SCC(=O)NCc2ccccc2F)c2nn(-c3ccc(Cl)cc3)c(C)c12 | 0% (inactive) | 

Row | Compound | activity, negative = inhibition | Potency
25 | Cc1ccc(NC(=O)c2cc(S(=O)(=O)NCCC3=CCCCC3)ccc2F)cc1C | 6.25% (inactive) | 
26 | CCOc1ccc(-n2nc(CO)c(C(=O)NCc3cccs3)n2)cc1 | -14% (inactive) | 
27 | Cc1cc(C)c(NC(=O)Cn2c(=O)n(Cc3ccc(C(=O)NCc4ccc5c(c4)OCO5)cc3)c(=O)c3ccccc32)c(C)c1 |  | 4.14 µM (active)
28 | CCS(=O)(=O)c1ncc(Cl)c(C(=O)N2CCN(c3cccc(Cl)c3)CC2)n1 |  | 2.61 µM (active)
29 | Cc1c(C(=O)Nc2cccc(F)c2)oc2c1-c1nn(Cc3c(F)cccc3Cl)cc1CC2 | -85.4% (inactive) | 
30 | CCc1ccccc1NC(=O)CSc1nnc(COc2ccccc2Cl)o1 | 2.63% (inactive) | 
31 | CCN(CC)S(=O)(=O)c1ccc2oc(C(=O)NCc3ccccc3OC)c(C)c2c1 | 4.33% (inactive) | 
32 | CCOc1ccc(-c2nnc(SCC(=O)Nc3cccc(OC)c3)nc2-c2ccc(OCC)cc2)cc1 | 6.25% (inactive) | 
33 | CCCc1ccc(C2Sc3ccccc3NC3=C2C(=O)c2ccccc23)cc1 (stereo not drawn) | -13.1% (inactive) | 
34 | COc1ccc(CNC(=O)c2cc(-c3ccc(Br)s3)nc3ccccc23)c(OC)c1 | -13.5% (inactive) | 
35 | Cc1ccc(NC(=O)c2c(C)oc3ccc(O)c(CN4CCCCC4)c23)c(C)c1 | -4.63% (inactive) | 
36 | Cc1cccc(NC(=O)c2oc3ccc(S(=O)(=O)N4CCC5(CC4)OCCO5)cc3c2C)c1C | 6.25% (inactive) | 
37 | CCCN1Cc2cccc(C(=O)Nc3ccc(OC)cc3OC)c2C1=O | 13.5% (inactive) | 
38 | Cc1ccc(C)c(CN2CCC(CNC(=O)c3cc4ccc5cccnc5c4[nH]3)CC2)c1 | -15.8% (inactive) | 
39 | Cc1ccc(NC(=O)Cn2c(=O)c(CNc3ccccc3)cc3cc4c(cc32)OCCO4)cc1 | 0% (inactive) | 
40 | COc1ccc(C(=O)Nc2cc(-c3nc4ccccc4s3)ccc2OC)cc1 | -10.3% (inactive) | 
41 | O=C(Nc1cccc(C(=O)N2CCN(c3ccc(Cl)cc3)CC2)c1)c1nsc2ccccc12 | -20.5% (inactive) | 
42 | COc1ccc(CCNC(=O)c2nn(C)c3c2CSc2ccccc2-3)cc1OC | -7.86% (inactive) | 
43 | O=C(NCCc1ccccc1)c1ccc(Cn2c(SCc3ccccc3)nc3cccnc32)cc1 | -23.6% (inactive) | 
44 | CCC(=O)Nc1cc(-c2nc3cc(C)cc(C)c3o2)ccc1C | -20.3% (inactive) | 
45 | O=C(CC1(O)C(=O)N(Cc2ccccc2)c2ccc(Br)cc21)c1ccccc1 (stereo not drawn) |  | 16.5 µM (active)
46 | CCN(c1ccccc1)S(=O)(=O)c1ccc(NC(=O)c2nc(S(C)(=O)=O)ncc2Cl)cc1 |  | 2.07 µM (active)
47 | COc1cccc(C2C(C(N)=O)=C(C)Nc3nc(CCCO)nn32)c1 (stereo not drawn) | -9.38% (inactive) | 
48 | CCCCC(=O)OC1=C(C(=O)c2ccccc2)N(CCC)S(=O)(=O)c2ccccc21 | -13.9% (inactive) | 

Row | Compound | activity, negative = inhibition | Potency
49 | CCN(CC)CCCNC(=O)c1ccc(-c2nc(CN3CCc4ccccc43)c(C)o2)cc1 |  | 13.1 µM (active)
50 | Cc1ccc(OCC(=O)Nc2nnc(SCc3cc(=O)n4cc(C)ccc4n3)s2)cc1 | 2.68% (inactive) | 
51 | COc1ccc(C)cc1Nc1c2c(nc3ccccc13)CCC2 |  | 7.36 µM (active)
52 | Cc1ccccc1Cn1cc(NC(=O)c2cc(-c3ccc(Cl)cc3)on2)cn1 | -3.51% (inactive) | 
53 | CCN1C(=O)C(O)(c2c(C)[nH]c3ccccc23)c2ccccc21 (stereo not drawn) | -0.614% (inactive) | 
54 | COc1ccc(C(=O)NC(c2ccccc2Cl)c2cc(Cl)c3cccnc3c2O)cc1 (stereo not drawn) | 0% (inactive) | 
55 | CC(C)c1ccc(C2CC(=O)Nc3cc4c(cc32)OCCO4)cc1 (stereo not drawn) | 28.6% (inactive) | 
56 | CCCCS(=O)(=O)c1oc(-c2ccc(F)cc2)nc1S(=O)(=O)c1ccc(C)cc1 |  | 6.56 µM (active)
57 | CC[C@@H](C)[C@@H](C(=O)Nc1ccc(C)cc1)N1Cc2ccccc2C1=O | -14.1% (inactive) | 
58 | CCc1ccc(CNC(=O)c2ccc(NC(=O)N3CCCCc4ccccc43)cc2)cc1 | -0.195% (inactive) | 
59 | COc1ccc(OC)c(NC(=O)c2c(NCc3ccc(OC)c(OC)c3)sc3c2CCC(C)C3)c1 (stereo not drawn) | 0% (inactive) | 
60 | COc1ccccc1NC(=O)CSc1nnc2c(n1)[nH]c1ccccc12 | -25.8% (inactive) | 
61 | O=S(=O)(NCC(c1ccco1)S(=O)(=O)c1ccccc1)c1cc(F)ccc1F (stereo not drawn) | -5.98% (inactive) | 
62 | O=C(Cn1c(=O)c2cccn2c2ccc(F)cc21)NCc1cccc(Cl)c1 | -24.6% (inactive) | 
63 | COc1cccc(-c2noc(CCCC(=O)NCc3ccco3)n2)c1 | -11.3% (inactive) | 
64 | Cc1ccc(NC(=O)/C=C\C(=O)N(c2ccc(C(C)C)cc2)C(C(=O)NCc2ccco2)c2ccc(F)cc2)cc1 (stereo not drawn) | 6.25% (inactive) | 
65 | CC1CCCN(CCCNC(=O)c2ccc3c(c2)N(Cc2cccc(Cl)c2)C(=O)c2ccccc2S3(=O)=O)C1 (stereo not drawn) | 0% (inactive) | 
66 | O=C(Nc1ccc(Br)cc1)c1cc(S(=O)(=O)N2CCc3ccccc32)ccc1F | 6.25% (inactive) | 
67 | CCCN(Cc1cccs1)C(=O)Nc1ccccc1C | -11.5% (inactive) | 
68 | O=C(Nc1cc(Cl)cc(Cl)c1)c1ccc(F)c(S(=O)(=O)NC2CCCCC2)c1 | 6.25% (inactive) | 
69 | CC(C)(C)c1ccc(NC(=O)CSc2nnc3scc(-c4ccccc4)n23)cc1 | 29.3% (inactive) | 
70 | CCOC(=O)C(Cc1c[nH]c2ccccc12)NC(=O)COc1ccc(Cl)cc1 (stereo not drawn) | 0% (inactive) | 
71 | CCCCS(=O)(=O)c1oc(-c2ccc(F)cc2)nc1S(=O)(=O)c1ccccc1 |  | 4.14 µM (active)
72 | O=C(Nc1ccc(Br)cc1F)c1cc(S(=O)(=O)NC2CCCC2)ccc1F | 6.25% (inactive) | 

Row | Compound | activity, negative = inhibition | Potency
73 | CCCCOc1cccc(NC(=O)c2cccc(C(=O)Nc3cccc(OCCCC)c3)c2)c1 |  | 11.7 µM (active)
74 | COc1ccc(NC(=O)[C@H]2O[C@@H]3OC(C)(C)O[C@@H]3[C@H]3OC(C)(C)O[C@H]32)c(OC)c1 | -0.729% (inactive) | 
75 | COc1cccc(-c2nnc3sc(CN4CCCCC4)cn23)c1 |  | 14.7 µM (active)
76 | COc1ccccc1C(=O)Nc1nc2ccc(S(=O)(=O)N3CCCC3)cc2s1 | 7.56% (inactive) | 
77 | CCN1CCN(CCCNC(=O)c2cc3c(s2)-c2c(C)cccc2OC3)CC1 |  | 14.7 µM (active)
78 | CCN(CC)CCCNc1ncnc2c1cnn2-c1ccc(C)c(C)c1 | 6.25% (inactive) | 
79 | CCOc1ccc(NC(=O)CSc2oc(-c3ccc(F)cc3)nc2S(=O)(=O)c2ccc(C)cc2)cc1 |  | 2.33 µM (active)
80 | O=C(CSc1nc(-c2ccccc2)[nH]c1-c1ccccc1)Nc1ccc2c(c1)OCO2 | -14.4% (inactive) | 
81 | CCN1CCN(c2cc(C)c3cc(NC(=O)c4cc(Cl)ccc4OC)ccc3n2)CC1 |  | 2.93 µM (active)
82 | O=C(NCc1ccco1)C1CCN(C(=O)N2CCOc3ccc(Cl)cc32)CC1 | -11.2% (inactive) | 
83 | CCC1(C)CC(=O)c2c(ccc3oc(C(=O)NCc4ccccc4)c(C)c23)O1 (stereo not drawn) | -8.68% (inactive) | 
84 | CCN(C(=O)c1cc2c(=O)oc3ccc(C)cc3c2s1)c1ccccc1F | 2.45% (inactive) | 
85 | O=C1CSC2(C(=O)N(Cc3cccc(C(F)(F)F)c3)c3ccccc32)N1c1ccc(F)c(F)c1 (stereo not drawn) | -6.7% (inactive) | 
86 | COc1ccc(-c2nc3cc(NC(=O)Cc4ccc(Cl)cc4)ccc3o2)cc1OC |  | 3.29 µM (active)
87 | O=C(Nc1ccc(F)c(F)c1)c1cc(S(=O)(=O)N2CCc3ccccc32)ccc1F | 6.25% (inactive) | 
88 | CC1CCN(C(=O)CN2c3ccc(C(C)C)cc3-c3ccccc3S2(=O)=O)CC1 | -27% (inactive) | 
89 | COc1ccccc1Nc1cc(C(=O)NCCCN(C)C2CCCCC2)c2ccccc2n1 |  | 1.65 µM (active)
90 | Cc1cccc(-n2nnnc2S(C)(=O)=O)c1 |  | 1.47 µM (active)
91 | O=C(NCC1CCN(Cc2cccc(Cl)c2)CC1)Nc1ccc(F)c(Cl)c1 | -100% (inactive) | 
92 | CCc1cccc(NC(=O)c2oc3ccc4c(c3c2C)C(=O)CC(C)(C)O4)c1 | -21.1% (inactive) | 
93 | CCn1cc2nc(SCC(=O)Nc3cccc(Cl)c3C)n(Cc3ccc(Cl)cc3)c(=O)c2n1 | -2.07% (inactive) | 
